Sampled rows, rich in hits. Any-hit rate of the full collection: about 5.8%.
KB-3-1 cytotox: KB-3-1 parental cell cytotoxicity | KB-3-1 viability, CellTiter-Glo ATP luminescence, 72 h | AID 1347075 | actives 1.4% (n = 400,000) | Potency, µM (series often up to 46.1 µM), usual class: cytotoxic; note: % is set by controls: 0 for no effect and ±100 for the full control effect; nearly all actives have a fitted effect of over 60% in size
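Parental KB-3-1 adenocarcinoma cells in phenol-red-free DMEM with 10% FBS were pin-treated with compounds at several concentrations, incubated 72 h at 37 °C, and viability read by CellTiter-Glo luminescence; concentration-effect curves were fitted after normalization.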
KB-V1 MDR tox: KB-V1 MDR subline cytotoxicity | KB-V1 MDR cells viability, CellTiter-Glo, 72 h | actives 3.4% (n = 400,000) | Potency, µM (top dose mostly 46.1 µM), actives largely listed as cytotoxic; note: % is set by controls: 0 for no effect and ±100 for the full control effect; nearly all actives have a fitted effect of over 60% in size
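Cytotoxicity via CellTiter-Glo luminescence after 72 h compound exposure at 37 degrees C. Cells: drug-selected KB-V1 line, DMEM phenol-red free plus 10% FBS. Compounds tested at multiple concentrations; normalized data fitted to concentration-effect curves.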
SW480 rereplic: DNA re-replication induction in SW480 cells; SW480 DNA re-replication, Hoechst DNA content imaging, 48 h; actives 1.8% (n = 340,000); AID 624297; Potency, µM (series often up to 46.1 µM), for inactives: top-dose re-replication activation, hits mostly activators; note: % of control where 0% means no effect; nearly all actives have a fitted effect of over 55% in size
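Image-based read-out: total Hoechst fluorescence of nuclei (405 nm excitation, 500-530 nm emission), with hits raising the fraction of high-intensity nuclei. SW480 colon cells incubated 48 hr with compounds at 37 C.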
PINK1 expr mod: PINK1 expression modulation; actives 0.2% (n = 410,000); Potency, µM (series often up to 76.6 µM), inactives show at the highest dose activation (PINK1 increase), hits mostly activators; PINK1 immunofluorescence, high-content cytometry, 24 h; active = well fitted activation curve with a large enough effect; inconclusive = small, poorly fitted or top-dose-only effect; cell line not stated here; note: % of control where 0% means no effect; nearly all actives have a fitted effect of over 65% in size
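Cells are seeded, rested 12 hours, then given compound at five concentrations or DMSO for 24 hours. After fixation, blocking and antibody staining, PINK1 amount and mitochondrial localization are scored; CCCP serves as control.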
MCF10A rereplic: induces DNA re-replication in MCF 10a normal breast cells; MCF 10A DNA re-replication, Hoechst nuclear intensity, 48 h; Potency, µM (series often up to 46.1 µM), inactives show at the highest dose activity, positive = re-replication, hits mostly activators; actives 2.9% (n = 350,000); AID 624296; note: % of control where 0% means no effect; nearly all actives have a fitted effect of over 50% in size
ALOX12 inh: blocks human arachidonate 12S-lipoxygenase. purified 12hLO, xylenol orange hydroperoxide absorbance. Potency, µM (doses to about 108 µM), for the others: at the highest dose activity change, negative = inhibition, actives largely listed as inhibitors. actives 1.1% (n = 580,000). AID 1671190; note: % is set by controls: 0 for no effect and ±100 for the full control effect
Target sequence (P18054 whole entry, looked up): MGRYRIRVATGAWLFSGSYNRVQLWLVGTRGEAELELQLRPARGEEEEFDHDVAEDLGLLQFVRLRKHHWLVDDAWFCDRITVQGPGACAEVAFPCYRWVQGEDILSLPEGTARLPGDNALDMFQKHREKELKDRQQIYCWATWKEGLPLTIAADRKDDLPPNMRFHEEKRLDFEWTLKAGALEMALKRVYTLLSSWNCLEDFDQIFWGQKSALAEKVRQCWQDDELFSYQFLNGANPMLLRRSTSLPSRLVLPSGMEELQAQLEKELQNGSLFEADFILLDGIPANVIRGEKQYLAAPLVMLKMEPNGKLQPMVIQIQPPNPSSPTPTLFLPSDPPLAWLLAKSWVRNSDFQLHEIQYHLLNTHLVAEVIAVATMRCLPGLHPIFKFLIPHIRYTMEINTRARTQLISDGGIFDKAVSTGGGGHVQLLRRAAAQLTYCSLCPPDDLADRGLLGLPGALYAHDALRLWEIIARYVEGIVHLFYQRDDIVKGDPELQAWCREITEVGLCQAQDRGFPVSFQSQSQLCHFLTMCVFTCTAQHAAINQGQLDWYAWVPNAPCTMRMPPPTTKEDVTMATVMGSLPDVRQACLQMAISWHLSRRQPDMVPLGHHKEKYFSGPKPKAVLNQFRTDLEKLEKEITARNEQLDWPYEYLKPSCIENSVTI
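Purified human 12hLO at 150 nM in 25 mM Hepes, 0.01% Triton X-100, pH 7.0, preincubated 15 min at room temperature with compound. Reaction started with 40 uM arachidonic acid, 30 min at room temperature. Hydroperoxide measured by Fe-xylenol orange, 573/405 nm absorbance ratio.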
* marks the source's active call; other numbers are inactive results; i = inactive; ? = inconclusive; / = not tested or not shown; [ ] = dose if it differs, or a comment. Unless noted, calls come from the whole dose curve; as a rule, active = well fitted curve in the direction sought with a large enough effect; inconclusive = small, poorly fitted or top-dose-only effect, or another doubt; inactive = no such curve, though single readings can be large; an effect the other way counts as inactive or inconclusive. Potency is the fitted concentration of half-maximal effect.

SMILES	KB-3-1 cytotox	KB-V1 MDR tox	SW480 rereplic	PINK1 expr mod	MCF10A rereplic	ALOX12 inh
O=c1[nH]c2ccc(NCc3ccc(-c4cccc(Cl)c4)o3)cc2[nH]1	i	i	/	3.2%	/	?
Cc1cc(C)cc(NC(=S)Nc2cccc3cnccc23)c1	i	i	0.1%	-0.7%	?	?
O=C(Nc1ccc(Br)cn1)c1cccc2ccccc12	i	1.03µM*	3.26µM*	3.0%	4.11µM*	0.0%
CC(=O)c1ccc(S(=O)(=O)NCCC(=O)OCC(=O)N(Cc2ccccc2)C(C)(C)C)cc1	i	20.6µM*	-3.2%	0.7%	4.8%	-33.2%
COc1ccc(C(=O)c2c(N)c(C(=O)Nc3ccccc3)c3ccccn23)cc1	/	/	/	/	/	23.6%
CC(=NNC(=O)c1ccncc1)c1ccccc1Cl	i	i	-2.7%	-0.9%	-12.2%	19.6%
O=C(/C=C/c1ccc(S(=O)(=O)N2CCOCC2)cc1)NC(=S)Nc1ccc(Cl)cc1Cl	i	i	?	1.2%	16.4µM*	-17.8%
O=C1NC(=NC2CCCC2)C2(CCCN(CC3CC3)C2)N1c1cc(F)cc(F)c1 (centres undefined)	/	/	/	/	/	-0.1%[6.33 µM]
O=C(c1cc(-c2ccccc2)n[nH]1)N1CCc2c(nc3cc[nH]n3c2=O)C1	/	/	/	/	/	18.1%
Cc1[nH][nH]c(=O)c1C(c1c(C)[nH][nH]c1=O)c1cn(Cc2cccc3ccccc23)c2ccccc12	?	20.6µM*	?	8.2%	?	0.0%
Cc1ccc(S(=O)(=O)/N=C2/NC(=O)/C(=C/c3ccncc3)S2)cc1	/	/	1.8%	/	-7.1%	?
O=C(c1ccccc1)c1coc2c1C(=O)c1ccccc1C2=O	i	i	2.4%	-1.0%	?	-3.0%
O=C(Nc1ccc(Cl)cc1C(=O)NCC1CCCO1)c1ccc(Cl)cc1Cl (centres undefined)	i	10.3µM*	-62.8%	0.3%	?	4.8%
Cc1c(Cl)c([N+](=O)[O-])nn1CC(=O)NC(C)C1CC2CCC1C2 (centres undefined)	23.1µM*	i	-2.1%	-1.4%	26.3%	0.0%
Cc1cccc(Nc2nc(-c3ccc(O)c(O)c3)cs2)n1	i	i	?	10.2%	?	28.2µM*
Cc1ccccc1CN(C)C(=O)CN1CCCC1c1ccc2c(c1)OCCCO2 (centres undefined)	/	/	/	/	/	-0.7%
S=C(NCCc1ccccc1)N1CCC2CC1c1c(Cl)cccc12 (centres undefined)	i	i	/	5.6%	/	?
O=C(Nc1ccc(F)cc1F)c1cc(-c2ccc[nH]2)n[nH]1	/	/	/	/	/	11.2µM*
O=C(Nc1ccc(F)cc1)Nc1nnc(Cc2ccccc2F)s1	i	18.4µM*	0.6%	5.6%	2.0%	27.3%
CCN(CC(=O)Nc1ccccc1OC)C(=O)C1CCCC1	i	13µM*	2.5%	-1.6%	0.4%	214.4%
FC(F)(F)c1ccccc1/C=N/NC(=S)NCc1ccccc1	/	/	/	/	/	39.8µM*
O=[N+]([O-])c1cc(/C=N/Nc2nc3ccccc3[nH]2)c(O)cc1O	i	i	?	-1.5%	3.26µM*	?
Cn1cnnc1SCC(=O)NNC(=O)COc1ccc(Cl)cc1	i	?	-17.4%	2.2%	0.581µM*	4.0%
CCN(CC)CCCNc1nc2cc(OC)c(OC)cc2c2nc(-c3cccnc3)nn12	i	?	?	5.5%	?	24.4%
CCNc1nc(N2CCCC2)nc(N2CCCC2)n1	i	i	-6.0%	4.4%	6.9%	-1.2%
SMILES	KB-3-1 cytotox	KB-V1 MDR tox	SW480 rereplic	PINK1 expr mod	MCF10A rereplic	ALOX12 inh
O=Cc1ccc(-c2cccnc2)o1	/	/	/	/	/	19.0%
COc1cc(C(=O)NC(=S)N(C)Cc2ccccc2)cc(OC)c1OC	i	i	-6.9%	2.9%	0.6%	-24.6%
CC(=O)c1cccc(NS(=O)(=O)c2ccc(-c3ccc(C)cc3)cc2)c1	/	/	/	/	/	-11.5%
Cc1ccc(C2=NN(C(=O)Cn3nnc(-c4ccc(C(N)=O)cc4)n3)C(c3ccco3)C2)cc1 (centres undefined)	/	/	/	/	/	28.2µM*
Cn1nnnc1-c1cccc(NS(=O)(=O)c2ccc(F)cc2F)c1	/	/	/	/	/	-5.0%
COc1ccc2[nH]cc(C3C(NC(=O)c4ccccc4)=C(C)Nc4ncnn43)c2c1 (centres undefined)	/	/	/	/	/	13.8%
COC(=O)CCc1c(C)c(C(=O)c2cc(OC)c(OC)c(OC)c2)c2ccccn12	i	i	10.3µM*	9.6%	?	0.0%
O=C(CNC(=O)c1ccc(F)cc1)N/N=C/c1cc(Br)ccc1OC(=O)/C=C/c1ccco1	?	i	?	3.0%	?	-17.2%
CC(=O)Nc1nc2ccc(CC(=O)N3CCN(c4ccccc4F)CC3)cc2s1	/	/	/	/	/	20.7%
Cc1ccc(-n2c(COc3ccccc3)nnc2SCC(=O)O)cc1	i	i	/	-0.1%	/	?
O=C(N/N=C/C(Br)=C\c1ccccc1)c1n[nH]c2c1CCC2	i	?	0.517µM*	?	?	-8.5%
CCC(=O)Nc1ccc2c(c1)C(=O)N(C1CCCCC1)C2=O	i	i	-0.2%	3.55µM*	1.6%	-4.8%
CCOc1cc(C(c2c(C)[nH][nH]c2=O)c2c(C)[nH][nH]c2=O)ccc1OCc1ccc(F)cc1	/	/	/	/	/	-16.8%
C(=N\NC(=Nc1ccccc1)c1ccccn1)/c1ccccn1	?	16.4µM*	?	-2.1%	?	168.5%
CCCCc1c(-c2cccc(Br)c2)ncn1CCc1ccccc1OC	?	10.3µM*	/	-1.3%	/	?
CCCc1c(-c2ccccc2)ncn1Cc1ccccc1OC	?	18.4µM*	/	19.3%	/	-33.6%
CC(C)Oc1ccccc1C1CC(=O)Nc2cc3c(cc21)OCO3 (centres undefined)	2.59µM*	1.3µM*	?	5.1%[38.3 µM]	0.517µM*	?
COc1cccc(CN2CCN(Cc3cccc(Oc4ccccc4)c3)CC2)c1OC	i	i	23.1µM*	?	14.6µM*	?
Cc1cc(Nc2ccccc2)nc(NCc2ccccc2)n1	20.6µM*	10.3µM*	?	1.5%	16.4µM*	?
CC(C)CNC(=O)CN1CCN(c2nc(C(F)(F)F)nc3ccccc23)CC1	/	/	/	/	/	4.4%

Screening results as filed in PubChem BioAssay.
